The source of these data is PubChem BioAssay (NCATS).

A number with no mark means an inactive call. Calls come from the whole dose curve; as a rule, active = well fitted curve in the direction sought with a large enough effect; inconclusive = small, poorly fitted or top-dose-only effect, or another doubt; inactive = no such curve, though single readings can be large; an effect the other way counts as inactive or inconclusive. Results filed as inconclusive are left out.

In the first experiment the test system is Nanoluciferase (engineered Oplophorus gracilirostris luciferase). Kind of experiment: Primary Nanoluciferase (NLuc) qHTS assay for identification of artifact compounds. (AID 1845222).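 Note: 0% = DMSO and -100% = no enzyme.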 Particulars: NLuc-conditioned medium, Nano-Glo luminescence, 5 min; series mostly up to 54.1 µM; activity, negative = inhibition: at the top concentration. A digest of the protocol:
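Diluted conditioned medium from NLuc-expressing S16 cells treated with compounds for 15 min at room temperature, then Nano-Glo substrate added; luminescence read after 5 min. Percent inhibition versus no-enzyme and DMSO controls fitted to 4-parameter Hill equation.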
In general terms: In qHTS, concentration-response curves come from the screen itself.
As for `CC1OC2O[C@H]3[C@@H](OCC(O)[C@H]3O)OC(=O)C34CCC(C)(C)CC3C3=CCC5C6(C)CC(O)C(OC7OC(CO)C(O)C(O)C7O[C@@H]7OC[C@H](OC(=O)CC(C)(O)CC(=O)OC1C(OC1OCC(O)C(O)C1O)C2O)[C@@H](O)[C@H]7O)C(C)(CO)C6CCC5(C)C3(C)CC4` (stereo partly drawn), the “activity, negative = inhibition” value is 1.86% [at 25.7 µM].
Same read-out and setting: next, `COCCNCc1ccc(-c2cc3nccc(Oc4ccc(NC(=S)NC(=O)Cc5ccc(F)cc5)cc4F)c3s2)nc1`: -5.55%; `Cc1cc(CS(=O)(=O)c2ccccc2)cc(OCc2ccc(CN3CCC[C@@H]3CO)cc2)c1`: -23.1%.

System in another experiment: not listed separately
Description: Primary redox qHTS assay for identification of artifact compounds. (AID 1845223).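 Note: 0% = DMSO and 100% = reference compound.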 Particulars: Amplex Red/HRP redox cycling with DTT, fluorescence; series mostly up to 53.8 µM; redox activity (% of DA3003): at the top concentration. Summed up: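 Amplex Red (25 uM) and HRP (250 mU/mL) in HBSS, with compounds for 15 min, then 250 uM DTT for 30 min, room temperature, dark. Fluorescence 525/598 nm read; normalized to DMSO and 10 uM DA3003; Hill fit.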
On to `CN[C@@H]1[C@@H](O)[C@@H](O[C@@H]2[C@@H](O)[C@H](O[C@H]3O[C@@H]([C@@H](C)NC)CC[C@H]3N)[C@@H](N)C[C@H]2N)OC[C@]1(C)O`, for which the “redox activity (% of DA3003)” value is -0.911%.
The same measure, in the same setting: the result for `C[N+]1(C)[C@@H]2CC[C@H]1CC(OC(=O)C(O)c1ccccc1)C2` (stereo partly drawn) reads -0.922%.
For the compound `O=C(c1ccc(F)c(F)c1Nc1ccc(I)cc1F)N1CC(O)([C@@H]2CCCCN2)C1`, the “redox activity (% of DA3003)” value was 14.7%.
Same read-out and setting: next, `CC(CCC1(O)OC2CC3C4CC=C5CC(O[C@@H]6O[C@H](CO)[C@@H](O[C@@H]7O[C@H](CO)[C@@H](O)[C@H](O)[C@H]7O)[C@H](O)[C@H]6O[C@@H]6O[C@@H](C)[C@H](O)[C@@H](O)[C@H]6O)CCC5(C)C4CCC3(C)C2C1C)CO[C@@H]1O[C@H](CO)[C@@H](O)[C@H](O)[C@H]1O` (stereo partly drawn): 5.01% [at 11.5 µM].
On the same count and under the same terms, next, `CN([C@H]1c2cc(OCCCC(F)(F)F)ccc2OC(C)(C)[C@@H]1O)S(C)(=O)=O`: 17.1%.
